A selection: hits, their analogues and other compounds. The true share with any hit is near 21%.
RORgamma inh: qHTS for inhibitors of ROR gamma transcriptional activity; Drosophila S2 Gal4-RORgamma UAS-luciferase reporter, 20 h; Potency, µM (top dose mostly 53.6 µM), for the others: at the highest dose activity change, negative = inhibition, actives largely listed as inhibitors; 310,000 compounds, 5.4% hits; also: potency is read from the fitted curve at half-maximal effect; nearly all actives have a fitted effect of over 60% in size
Target sequence (P51450 whole entry, looked up, the tested form may be a part): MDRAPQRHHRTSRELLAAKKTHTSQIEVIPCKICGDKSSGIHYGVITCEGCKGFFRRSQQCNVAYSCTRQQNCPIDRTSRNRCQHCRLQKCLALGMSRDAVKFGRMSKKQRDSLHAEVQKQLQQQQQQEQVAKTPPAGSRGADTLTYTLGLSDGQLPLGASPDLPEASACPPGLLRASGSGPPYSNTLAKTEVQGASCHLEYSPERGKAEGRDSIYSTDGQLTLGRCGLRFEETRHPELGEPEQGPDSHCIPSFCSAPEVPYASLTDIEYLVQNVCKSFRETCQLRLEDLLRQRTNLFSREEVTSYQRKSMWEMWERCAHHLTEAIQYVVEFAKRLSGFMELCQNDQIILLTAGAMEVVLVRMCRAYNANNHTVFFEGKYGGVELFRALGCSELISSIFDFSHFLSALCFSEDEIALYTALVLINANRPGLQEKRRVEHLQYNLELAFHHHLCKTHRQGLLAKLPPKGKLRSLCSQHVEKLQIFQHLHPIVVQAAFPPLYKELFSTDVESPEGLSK
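Luminescence from a UAS-regulated Photinus luciferase reporter in stably transfected Drosophila Schneider cells is measured; decreased signal marks ROR gamma inhibition. Fusion expression is induced by 700 uM copper sulfate for 20 hr.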
TDP1 cell noCPT: qHTS for Inhibitors of human tyrosyl-DNA phosphodiesterase 1 (TDP1): qHTS in cells in absence of CPT. Potency, µM (titrated, usually from 46.2 µM), without a hit: at the highest dose activity change, negative = growth inhibition, most hits filed as inhibitors. AID 686978, 2013. 420,000 compounds, 15% hits. DT40 Tdp1-/- hTDP1 cells, no CPT, ATP luminescence, 48 h; also: potency is read from the fitted curve at half-maximal effect; nearly all actives have a fitted effect of over 55% in size
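A cellular qHTS used chicken DT40 cells lacking endogenous Tdp1 but carrying stably transfected human TDP1. Compounds were applied without camptothecin, and cell growth kinetics were judged by ATP-dependent luminescence after ≥48 hr.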
ELG1 repair inh: qHTS screen for small molecules that inhibit ELG1-dependent DNA repair in human embryonic kidney (HEK293T) cells expressing luciferase-tagged ELG1. 330,000 compounds, 2.3% hits. HEK293T ELG1-luciferase reporter, luminescence, 16 h; DNA damage induced by 5-fluorouridine. Potency, µM (titrated, usually from 46.1 µM), for inactives: at the highest dose activity change, negative = inhibition, usual class: inhibitors; also: potency is read from the fitted curve at half-maximal effect; nearly all actives have a fitted effect of over 55% in size
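Overnight (16 hr) co-exposure of 2,000 cells/well to 5-fluorouridine and compound at 37 °C preceded detection. Luciferase was quantified via ONE-Glo luminescence; loss of signal denotes inhibition.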
TDP1 cell CPT: qHTS for Inhibitors of human tyrosyl-DNA phosphodiesterase 1 (TDP1): qHTS in cells in presence of CPT | chicken DT40 Tdp1-/-;hTDP1 cells + 20 nM CPT, ATP luminescence, 48 h | Potency, µM (top dose mostly 46.2 µM), for the others: at the highest dose activity change, negative = growth inhibition, hits mostly inhibitors | 420,000 compounds, 12% hits; also: potency is read from the fitted curve at half-maximal effect; nearly all actives have a fitted effect of over 55% in size
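Chicken DT40 Tdp1-/- cells stably complemented with human TDP1 were seeded at 400 cells/well in medium containing 20 nM camptothecin, exposed to pin-transferred compounds, and grown at 37 °C for at least 48 hr. Viability was read as ATP luminescence.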
Gal4-VP16 FLuc: VP16 counterscreen qHTS for inhibitors of ROR gamma transcriptional activity; Potency, µM (highest dose often 53.6 µM), without a hit: top-dose activity, negative = inhibition, hits mostly inhibitors; 310,000 compounds, 3.5% hits; Drosophila S2 Gal4-VP16 UAS-luciferase, luminescence, 20 h; AID 2546, 2010;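 also: Gal4-VP16 expression switched on by copper sulfate through the metallothionein promoter; potency is read from the fitted curve at half-maximal effect; nearly all actives have a fitted effect of over 50% in size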
IL-1B inflam inh: qHTS for Inhibitors of Inflammasome Signaling: IL-1-beta AlphaLISA Primary Screen; 360,000 compounds, 4.7% hits; activity change, % at 57.5 µM; AID 743279, 2014; THP-1 LPS/ATP IL-1B secretion, AlphaLISA, 16 h; active compounds read low; in the data active = activity change below about -50%; inconclusive = mostly about -30% to -49%
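Secreted IL-1B measured by AlphaLISA bead assay after 16 h compound exposure of THP-1 cells; compounds (final up to 57.5 uM) added 1 h before LPS (250 ng/mL) and ATP (1.25 mM) stimulation; lower signal means less secretion.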
* hit, by the source's call; ? = inconclusive; · = no result shown; [ ] = another dose, or the depositor's remark. Unless noted, calls follow the shape of the dose curve; as a rule, active = well fitted curve in the direction sought with a large enough effect; inconclusive = small, poorly fitted or top-dose-only effect, or another doubt; inactive = no such curve, though single readings can be large; an effect the other way counts as inactive or inconclusive. % is scaled to controls: 0 for no effect and ±100 for the full control effect.

SMILES	RORgamma inh	TDP1 cell noCPT	ELG1 repair inh	TDP1 cell CPT	Gal4-VP16 FLuc	IL-1B inflam inh
CC(C)(C)OC(=O)N1CCC[C@H]1c1nnc(SC/C=C/c2ccccc2)o1	38%	23µM*	-15%	?	-1%	-15
CCOc1ccc(OCCC(=O)N2CCN(S(=O)(=O)c3ccc(OCC)cc3)CC2)cc1	7%	-18%	-18%	-9%	-3%	0
CCc1c(C)nc2ncnn2c1N1CCCC(C(=O)NCc2ccco2)C1 (stereo not given)	-2%	?	?	?	?	7
Cc1ccc(C)c(N2CCN(C(C(=O)NC3CCCC3)c3ccco3)CC2)c1 (stereo not given)	·	12µM*	·	?	·	-55*
O=C(Nc1cccc(NC(=O)c2ccccc2[N+](=O)[O-])n1)c1ccccc1[N+](=O)[O-]	12%	9.2µM*	-10%	6.5µM*	1%	6
COc1cc(C2C3C(=O)N(c4ccccc4)C(=O)C3ON2c2ccccc2)cc(OC)c1OC (stereo not given)	9%	-3%	0%	6%	0%	17
CN1Cc2sc(NC(=S)NC(=O)c3ccccc3)c(C#N)c2CC1(C)C	3.2µM*	-25%	?	-13%	?	·
O=C(Cn1cnc2cc([N+](=O)[O-])ccc2c1=O)Nc1cccc(S(=O)(=O)N2CCCCC2)c1	·	?	·	?	·	-55*
Cc1ccc(C=Nc2cc([N+](=O)[O-])ccc2C)s1	-9%	-12%	21%	1%	-1%	-6
CCOC(=O)c1cccnc1SCC(=O)N(CC)c1cccc(C)c1	-18%	?	-18%	23µM*	13%	1
O=C(CCCOc1ccc(Cl)cc1Cl)NNC(=O)c1ccc(NC(=O)c2ccccc2)cc1	-21%	3%	-12%	-23%	-15%	6
CC(Sc1nc(N)cc(=O)[nH]1)C(=O)Nc1sc2c(c1C#N)CCCC2 (stereo not given)	38%	2.3µM*	8.2µM*	2.3µM*	-18%	44
CCOc1ccc(C(=O)N2CCN(c3cccc(Cl)c3)CC2)cc1	10%	?	?	-19%	-7%	-15
CCC1(c2ccc(F)cc2)NC(=O)N(CC(=O)N2CCN(S(=O)(=O)c3ccc(C)cc3C)CC2)C1=O (stereo not given)	·	?	·	?	·	23
CCOC(=O)N1CCc2c(sc3c2c(=O)n(-c2ccc(CC)cc2)c(=O)n3CC(=O)c2ccccc2)C1	·	-15%	·	?	·	·
Cc1ccc(-c2ccc(/C=N/NC(N)=S)o2)cc1	0.56µM*	4.1µM*	?	2.9µM*	2.5µM*	45
Cc1ccc(C)c(NC(=O)CN(C)S(=O)(=O)c2ccc3c(c2)CCC(=O)N3)c1	·	-27%	·	-10%	·	·
Nc1ncnc2c1ncn2[C@@H]1O[C@H](C(=O)N[C@H]2c3ccccc3C[C@H]2O)[C@@H](O)[C@H]1O	·	1%	·	-7%	·	8
Cc1nc2cccnc2n1-c1cccc(C(=O)N2CCN(c3ccc(Cl)cc3)CC2)c1	·	2.6µM*	·	5.8µM*	·	·
NC(=S)NN=Cc1ccc(-c2ccc(S(=O)(=O)Nc3ncccn3)cc2)o1	·	?	3%	-9%	·	19
COc1ccc(C(=O)NCC(C)NC(=O)c2ccc(OC)c(OC)c2)cc1OC (stereo not given)	·	4%	·	1%	·	-5
N#Cc1ccc(C23CC4(C2)[C@H](CN(Cc2ccc(C(F)(F)F)cc2)[C@@H]4c2ccccc2)C3c2ccc(Cl)nc2)cc1 (stereo not given in full)	2%	·	10%	·	-7%	·
CCOC(=S)SCc1cn2cccc(C)c2n1	14µM*	-3%	8%	-19%	-27%	-15
CC(SCc1ccccc1)C(=O)Nc1ccccc1 (stereo not given)	3%	10%	1%	-11%	-1%	28
Cc1ccc(CNC(=O)CSc2nc3n[nH]c(C)c3c(=N)n2-c2cccc(C)c2)cc1	-2%	9.2µM*	?	13µM*	3%	7
SMILES	RORgamma inh	TDP1 cell noCPT	ELG1 repair inh	TDP1 cell CPT	Gal4-VP16 FLuc	IL-1B inflam inh
O=C(N/N=C/c1ccccc1O)c1cccc2ccccc12	1µM*	4.1µM*	-16%	5.8µM*	0.89µM*	98
Cc1nc(Nc2ccc3c(c2)OCCO3)c2c(C)c(C)sc2n1	-11%	21µM*	?	?	10%	-15
COc1ccc(-c2nc3cnc(OC)nc3n(-c3ccc(OC)cc3)c2=O)cc1	-2%	0.92µM*	·	1.3µM*	1%	·
CCOC(=O)c1ccc(NC(=O)CCc2c(C)n(CC)c3cc(-c4ccccc4OC)nn3c2=O)cc1	·	-12%	·	12%	·	·
O=C(c1cccc(Br)c1)c1nc2ccccc2[nH]c1=O	·	-1%	·	-12%	·	-1
CN(Cc1ccco1)c1ccnc(-c2ccccc2C(F)(F)F)n1	-2%	?	·	?	-11%	·
CCOC(=O)c1cc(S(=O)(=O)Nc2cc(F)ccc2C)[nH]n1	·	2%	·	-25%	·	·
CC(C)C(c1nnnn1C1CCCC1)N1c2ccccc2CC1C (stereo not given)	?	13µM*	9%	21µM*	-3%[0.365 µM]	-5
CC1(C)Oc2ccc3ccc(=O)oc3c2C(/C=N/O)=C1Cl	-15%	0%	?	-20%	2%	33
Cc1cc(=O)oc2cc(OCC3CC(c4ccccc4)=NO3)ccc12 (stereo not given)	22%	18µM*	6%	16µM*	28%	64
C/C(=N\NC(=S)Nc1cccc(C)c1)c1cc2ccccc2o1	2.5µM*	?	0%	?	?	5
COc1cc2nc(C3CC3)n(NC(=O)c3ccc(Cl)cc3)c(=O)c2cc1OC	33%	23µM*	?	?	-6%	23
CCc1ccc(NS(=O)(=O)c2ccc3[nH]c(=O)[nH]c3c2)cc1	?	-8%	10%	5%	-11%	10
CC(C)(C)c1nc2c(C#N)c(-c3ccc(Cl)cc3)ccn2n1	16%	20µM*	-16%	35µM*	1%	-10
CCc1cc2cc(C)cc(C)c2nc1SCC(=O)N1CCN(C(=O)c2ccco2)CC1	13%	?	8.2µM*	?	6%	-54*
COc1ccccc1NC(C)C(=O)c1c[nH]c2ccccc12 (stereo not given)	·	?	·	11µM*	·	·
Fc1cccc(Nc2ncnc3c2cnn3-c2ccccc2)c1	?	16µM*	?	?	12%	-10
CCOc1ccc(CC(=O)NCCc2csc(-c3ccc(C)cc3)n2)cc1	·	21µM*	·	?	·	·

High-throughput results (PubChem BioAssay)
